Our source for the Inhibition values is ChEMBL document CHEMBL1157539, “Thousands of chemical starting points for antimalarial lead identification” (Nature, 2010).

Structures are written as SMILES.

In the experiment the test system is Plasmodium falciparum. The experiment can be described thus: GSK_TCMDC: Inhibition of Plasmodium falciparum 3D7 in whole red blood cells, using parasite LDH activity as an index of growth. Test compounds present at 2uM. The class given is functional.
In the case of `CCCCc1cc(NCc2ccncc2)nc(Nc2ccc(C)cc2)n1`, the Inhibition was 100%.

`CC1CCN(CC[C@H]2CCCN2S(=O)(=O)c2cccc(NC(=O)c3cc4ccccc4s3)c2)CC1` gave an Inhibition of 97%.

Consider `CCOc1c(Cl)cc(Cl)cc1CNCCCNc1nc2ccccc2[nH]1.Cl`, for which the Inhibition was 94%.

As for `CCC(CC)CN1C(=O)C(C)(c2ccccc2)N=C1N.O=C(O)C(F)(F)F` (stereo not given), the Inhibition turned out to be 84%.

As for `O=C(/C=C/c1ccc(Cl)c(Cl)c1)NCCCCCN1CCC(CCNC(=O)/C=C/c2ccccc2F)CC1`, the Inhibition was determined as 94%.

On to `CCN(CCCN1CCCC1)c1cc(C)nc(Nc2ccc(Cl)cc2)n1.O=C(O)C(=O)O`, for which the Inhibition came out at 100%.

`CN1CCN(CCCN(Cc2cccc(-c3ccc(CNCc4ccc5c(c4)OCO5)cc3)c2)C(=O)Nc2ccccc2)CC1.O=C(O)C(F)(F)F` came in with an Inhibition of 98%.

Take `CN(C)CCNc1nccc(N2CCc3ncnc(Nc4ccc(OCc5cccc(F)c5)c(Cl)c4)c3C2)n1`: the Inhibition is on record as 100%.

For `O=C(Nc1cccc(C(F)(F)F)c1)Nc1cc(F)c(F)cc1Cl`, the Inhibition was 83%.

On to `Cn1nc(-c2cccc(CNC3CCc4ccccc43)c2)c2cnc(NCCCN3CCCC3)nc21` (stereo not given), for which the Inhibition stood at 99%.
